The source of these data is ChEMBL document CHEMBL3988442, “University of Dundee, Small-Polar-MMV Screening Library” (2021).

SMILES strings stand for the structures. Values joined by “and” are separate entries in the source; they are usually repeats but may differ in a detail not shown here. Equal values may be shown once. Screen size: about 34,000 compounds; about 290 (0.85%) showed an effect of 50% or more. The full list was thinned out, with strong results kept by preference.

The subject of the assay is Plasmodium falciparum. Description: Plasmodium falciparum sporozoite viability assay. The assay is classed as functional, organism-based. Also on record: scale not given: in the data most compounds retested in dose-response had high values.

Take `NC(=O)C1CN(c2ccc(Br)cn2)CCO1` (stereo not drawn): the “Percent Effect” value (10 mM as filed; unlikely as a test dose) is -39.17% and -33.44%.

On to `CC(=O)Nc1nc(C(=O)N2CCC(Nc3cccnn3)CC2)cs1`, for which the “Percent Effect” value was -14.59%.

Take `CN(C)C(=O)CN1CCCC1c1nccnc1Nc1ccccn1` (stereo not drawn): the “Percent Effect” value is on record as -3.467%. As for `COc1c(CNC(c2ccccc2)c2nccn2C)c(C)nn1C` (stereo not drawn), the “Percent Effect” value is given as 11.35%. For the compound `CCC(CC)c1nnc(NC(=O)N2CCCC(NC(C)=O)C2)s1` (stereo not drawn), the “Percent Effect” value (10 mM as filed; unlikely as a test dose) was 78.77% and 70.93%.

Consider `Cc1cc(NC(=O)CN(C)C2CCCN(c3cccnn3)C2)on1` (stereo not drawn), for which the “Percent Effect” value stood at 6.872%.

As for `O=C(Cc1ccc(F)cc1)NCCNc1cc(N2CCCC2)cnn1`, the “Percent Effect” value (10 mM as filed; unlikely as a test dose) is 2.363% and 4.651%. Take `CC(C)Nc1nc(O)cc(C2CC(=O)N(Cc3ccccn3)C2)n1.Cl` (stereo not drawn): the “Percent Effect” value is 10.31%.

On to `O=S1(=O)CCC(N(Cc2nc(-c3ccccn3)no2)Cc2cccs2)C1` (stereo not drawn), for which the “Percent Effect” value is on record as 22.13%. As to `COCCn1ccc2c(NC(=O)c3n[nH]c4c3CCC4)cccc21`, the “Percent Effect” value (10 mM as filed; unlikely as a test dose) is -3.571% and -16.58% and -12.91%. As to `O=C(NCCc1ccccc1)c1cccc(S(=O)(=O)NC2CCOC2)c1` (stereo not drawn), the “Percent Effect” value turned out to be -7.302%. On to `CCc1n[nH]c(C(=O)NCCn2nccc2C)c1C`, for which the “Percent Effect” value (10 mM as filed; unlikely as a test dose) is 28.41% and 66.23% and 77.05%. As for `Cc1cccc(CN2CCC(c3csc4nccn34)CC2)n1.O=CO`, the “Percent Effect” value was 3.885%. Still for that read-out and setting: in the case of `Cc1nccn1CC1CCCN1S(=O)(=O)Cc1ccc(F)cc1` (stereo not drawn) it was 5.478%. On to `Cc1cccc(NC2CCN(C(=O)Nc3cc(F)cc(F)c3)CC2)n1`, for which the “Percent Effect” value (10 mM as filed; unlikely as a test dose) is -0.7988% and 3.277% and 6.003%.

As for `CCc1cnc(COc2ccc(OC3CCCCNC3=O)cc2)o1` (stereo not drawn), the “Percent Effect” value (10 mM as filed; unlikely as a test dose) was -31.83% and -45%.

Consider `O=C(NCCc1ccccc1)N1CCC(C2OCCO2)CC1`, for which, for the setting “10 mM as filed; unlikely as a test dose”, the “Percent Effect” value is 28.36% and 65.96%.

For the compound `O=C(Nc1cc(C2CCOCC2)[nH]n1)c1cscn1`, the “Percent Effect” value is 17.19%. With `O=C(Cn1cnc2cc3c(cc21)OCCCO3)NC1CCCC1`, under “10 mM as filed; unlikely as a test dose”, the “Percent Effect” value is 34.04% and 26.95% and 25.51%. For `Cc1cc2cc(C(=O)N[C@@H]3CC[C@@H](N4CCNC(=O)C4)[C@@H]3O)ccc2o1`, the “Percent Effect” value amounted to -1.506%. For the compound `CN(C)C(=O)CN1CCC2(CCN(S(C)(=O)=O)CC2)C1=O`, the “Percent Effect” value came out at 9.72%. Regarding `CS(=O)(=O)CCCNC(=O)Nc1sc2ccccc2c1Cl`, the “Percent Effect” value (10 mM as filed; unlikely as a test dose) is -22.09% and -10.77% and -17.84%. For `CC(C)c1n[nH]c(C(=O)NC(C)c2ccncc2)c1Br` (stereo not drawn), the “Percent Effect” value (10 mM as filed; unlikely as a test dose) is 40.84% and 49.25% and 43.96%.

On to `CC(Cn1cccn1)NC(=O)NCCc1cccs1` (stereo not drawn), for which the “Percent Effect” value is listed as -5.389%. In the case of `CC(=O)N1CCN(C(=O)Nc2cnc3c(cnn3C(C)C)c2)CC1`, the “Percent Effect” value was determined as 25.32%. On the same count and under the same terms, in the case of `O=C(CN1CCC(c2cc(=O)n3c(n2)CCCCC3)CC1)N1CCCC1` it was -0.7803%. Same read-out and setting: in the case of `Cc1nc2cc(O)nn2c(C)c1CCC(=O)NCc1cc(Br)cs1` it was 3.643%. Consider `CCn1cc(NC(=O)NCC(c2ccc(OC)cc2)N(C)C)cn1` (stereo not drawn), for which the “Percent Effect” value (10 mM as filed; unlikely as a test dose) was 43.93% and 35.12% and 56.29%.

On to `Cc1nc(CN2CCOC(Cn3cncn3)C2)nc2ccccc12` (stereo not drawn), for which, under “10 mM as filed; unlikely as a test dose”, the “Percent Effect” value is 1.85% and -1.802% and -10.11%. `CN1CCC(c2cccc(Cc3ccc(C(F)(F)F)cc3)n2)CC1`: the “Percent Effect” value was 3.398%. Turning to `Cc1ccc(OCCN(C)C(=O)CCCC(N)=O)c(C)c1`, the “Percent Effect” value is -6.308%. As for `CN1CCC(c2n[nH]cc2-c2ccnc(N)c2)C1` (stereo not drawn), the “Percent Effect” value is listed as 2.531%.

On to `O=C(CN1CCCS1(=O)=O)Nc1ccc(OC2CCCC2)cc1`, for which the “Percent Effect” value is reported as -4.929%. `O=C1COc2cc(OC[C@@H]3CCCN4CCCC[C@H]34)ccc21`: the “Percent Effect” value came to -3.094%.

For the compound `O=C(CCc1ccsc1)Nc1ccnn1C1CCS(=O)(=O)C1` (stereo not drawn), the “Percent Effect” value is given as -2.999%. For `Cc1nccn1C1CCCN(C(=O)CCCNc2ncccn2)C1` (stereo not drawn), the “Percent Effect” value amounted to 3.922%. For `CC(C)C(=O)N1CCN(Cc2csc(-c3ncccn3)n2)CC1`, the “Percent Effect” value (10 mM as filed; unlikely as a test dose) is 77.28% and 53.85% and 54.68%.

For `O=C(Cc1ccc2c(c1)CCO2)N1CCCC(n2cccn2)C1` (stereo not drawn), for the setting “10 mM as filed; unlikely as a test dose”, the “Percent Effect” value was -20.29% and -14.82% and -23.46%.

In the case of `CN(CCc1ccccn1)C(=O)c1cnn(-c2ccccc2F)c1N`, the “Percent Effect” value was -5.321%.

On to `CSc1ccc(CNC2CCCc3c2cnn3C)cc1.Cl` (stereo not drawn), for which the “Percent Effect” value is reported as 2.328%. Still for that read-out and setting: the same measure for `COCCN1CCC2(CCN(C(=O)c3ccc(F)cc3)CC2)C1=O`: 6.318%; for `CCNC(=O)NCCc1csc(N2CCCC2)n1`: -15.2%.

`COCCn1ccc2c(C(=O)Nc3nc4c(s3)CCC4)cccc21`: the “Percent Effect” value (10 mM as filed; unlikely as a test dose) is 69.11% and 95.7% and 86.17%. For the compound `O=C(Nc1ccccc1)c1nn(C2CCS(=O)(=O)C2)c2c1CCCC2` (stereo not drawn), under “10 mM as filed; unlikely as a test dose”, the “Percent Effect” value is 23.34% and 42.14% and 38.32%. As to `c1cnc(-c2nc(CN3CCCC(N4CCCC4)C3)cs2)nc1` (stereo not drawn), the “Percent Effect” value is 5.451%. In the case of `COC(=O)c1cccn1C1CCN(Cc2nc3ccccc3o2)CC1`, the “Percent Effect” value came out at -2.498%. Turning to `Cc1nc(N(CCC(N)=O)Cc2ccccc2)c2nc(C)oc2n1`, the “Percent Effect” value came to 2.982%. For `O=C(NCc1ccccn1)c1cnc(C2CCCN2)cn1` (stereo not drawn), the “Percent Effect” value was found to be -5.932%. As for `CCn1cc(NC(=O)NCCN2CCCc3ccccc32)cn1`, the “Percent Effect” value amounted to -384.2%. Regarding `COCc1noc(-c2ccc(N3CCCCC3CO)nc2)n1` (stereo not drawn), the “Percent Effect” value (10 mM as filed; unlikely as a test dose) was 100.3% and 99.37% and 102%.

`O=C(NCC1CCOC1)Nc1ccc(OCC(F)(F)F)nc1` (stereo not drawn): the “Percent Effect” value is on record as -8.857%.

As to `CC(C)c1n[nH]c(C(=O)Nc2ccnn2C(C)C)c1Br`, the “Percent Effect” value (10 mM as filed; unlikely as a test dose) is 92.02% and 87.97% and 88.19%. Consider `CN(C)CCNC(=O)C1Cc2nc(-c3ccccc3)sc2N1CC1CC1.O=C(O)C(F)(F)F` (stereo not drawn), for which the “Percent Effect” value (10 mM as filed; unlikely as a test dose) was 63.41% and 51.04% and 49.77%. Regarding `CCCc1nc(CN2CCN(CC(O)c3ccccc3)CC2)no1` (stereo not drawn), where the note is “10 mM as filed; unlikely as a test dose”, the “Percent Effect” value is -24.09% and -24.64% and -18.14%. `CCCN1Cc2ccccc2CC1C(=O)NC` (stereo not drawn): the “Percent Effect” value is given as -3.834%. `COc1c(CNCc2ccc3c(c2)OCO3)c(C(C)C)nn1C`: the “Percent Effect” value is on record as 7.092%.

In the case of `CCn1ncc2c1C(COC)CN(Cc1ccc(F)cc1)C2.O=C(O)C(F)(F)F.O=C(O)C(F)(F)F` (stereo not drawn), the “Percent Effect” value amounted to 5.175%. Still for that read-out and setting: the same measure for `Cc1c[nH]nc1C1CCN(C(=O)C2CCOCC2)C1` (stereo not drawn): -9.491%.
